Bioassay records (PubChem BioAssay)
HepG2 tox: HepG2 cytotoxicity, counter-screen for TGF-b inhibitors; 410,000 compounds, 0.76% hits; Potency, µM (highest dose often 46.1 µM), actives largely listed as cytotoxic; HepG2 CAGA-GFP viability, ATP luminescence, 18 h
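HepG2 CAGA-GFP cells (1000/well, DMEM with 1% FBS) received compound, then TGF-beta at 500 pg/mL final, and were incubated 18 hours at 37 degrees C. Viability was read by CellTiter-Glo luminescence. Media-only wells were set as complete cell-killing and DMSO as no toxicity.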
TDP1 cell CPT: growth inhibition of DT40 Tdp1-/-;hTDP1 cells with camptothecin (screen for TDP1 inhibitors); chicken DT40 Tdp1-/-;hTDP1 cells + 20 nM CPT, ATP luminescence, 48 h; 420,000 compounds, 12% hits; Potency, µM (top dose mostly 46.2 µM), hits mostly inhibitors; AID 686979; also: nearly all actives have a fitted effect of over 55% in size
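Chicken DT40 Tdp1-/- cells complemented with human TDP1, 400 cells/well, exposed to compounds plus 20 nM camptothecin for at least 48 h at 37 C; viability read as ATP content by CellTiter-Glo luminescence.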
TDP1 cell noCPT: qHTS for Inhibitors of human tyrosyl-DNA phosphodiesterase 1 (TDP1): qHTS in cells in absence of CPT | DT40 Tdp1-/- hTDP1 cells, no CPT, ATP luminescence, 48 h | 420,000 compounds, 15% hits | Potency, µM (highest dose often 46.2 µM), usual class: inhibitors; also: nearly all actives have a fitted effect of over 55% in size
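Camptothecin absent (DMSO only). Human TDP1-complemented DT40 knockout cells, 400 cells/well, 37 °C for minimum 48 hr; ATP measured via CellTiter-Glo, 30 min dark incubation, luminescence.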
ATXN viability: cell viability loss in ATXN counter-screen; S2 cells (HEK-293 line with an ATXN2-luciferase reporter) viability, CellTiter-Fluor protease fluorescence, 24 h; Potency, µM (titrated, usually from 56.7 µM), actives largely listed as cytotoxic; 400,000 compounds, 0.49% hits; AID 651635; also: nearly all actives have a fitted effect of over 40% in size
TGFb inhibitor: TGF-b pathway inhibition; HepG2 CAGA-GFP TGF-b/SMAD3 reporter, GFP fluorescence, 18 h; TGF-beta stimulated, 500 pg/mL final; Potency, µM (doses to about 46.1 µM), usual class: inhibitors; 410,000 compounds, 1.2% hits; also: nearly all actives have a fitted effect of over 65% in size
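Per well, imaged GFP fluorescence of HEPG2 CAGA-GFP cells gives the signal; cells get compound, then TGF-beta (500 pg/mL final), 18 h at 37 degrees C; %Activity versus -TGF-beta and +DMSO controls.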
ATXN2 expr inh: reduces ATXN2 reporter expression in HEK-293 cells; HEK-293 ATXN2-luciferase reporter, luminescence, 24 h; Potency, µM (series often up to 57 µM), most hits filed as inhibitors; 360,000 compounds, 0.72% hits; AID 1745845; also: nearly all actives have a fitted effect of over 55% in size
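qHTS (up to 57 uM final) was run with 24 h compound exposure of reporter cells at 37 °C. Each well was multiplexed: SteadyGlo luminescence measured ATXN2-luciferase expression after a fluorogenic Gly-Phe-AFC viability readout (25 uM final).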
Each line names hits and unclear results; the compound was inactive in the other large screens. A selection: hits, their analogues and other compounds. The true share with any hit is near 17%. Calls follow the shape of the dose curve; as a rule, active = well fitted curve in the direction sought with a large enough effect; inconclusive = small, poorly fitted or top-dose-only effect, or another doubt; inactive = no such curve, though single readings can be large; an effect the other way counts as inactive or inconclusive.

CC1CCC(C(=O)NC(C(=O)N2CCN(c3ccccn3)CC2)C(C)C)CC1 (centres undefined)	TDP1 cell noCPT inconclusive, ATXN viability inconclusive
CC1(C)Cc2c(c(N3CCOCC3)nc3sc(C(=O)Nc4cccc(Cl)c4)c(N)c23)CO1	TDP1 cell CPT 18µM, TDP1 cell noCPT inconclusive
CN(CC(=O)NCCC1=CCCCC1)S(=O)(=O)c1ccc2c(c1)c(=O)n(C)c(=O)n2C	TDP1 cell CPT 8.2µM, TDP1 cell noCPT inconclusive
C[C@@H](CSc1ccccc1)CN1CC[C@H](NC(=O)OCc2ccccc2)CCC1=O	TDP1 cell CPT inconclusive, TDP1 cell noCPT 10µM
CC(C)c1ccc(/C=C/C2=NNC(=O)CC2)cc1	TDP1 cell CPT 18µM, TDP1 cell noCPT 12µM
COc1ccc(S(=O)(=O)N2CCCCCC2)cc1NC(=O)CN1C(=O)NC(C)(c2ccc(C)cc2)C1=O (centres undefined)	TDP1 cell CPT inconclusive, TDP1 cell noCPT inconclusive, ATXN viability inconclusive, TGFb inhibitor inconclusive
CC(=O)c1ccccc1C(=O)N1CCC(n2nccc2NC(=O)C2CC2)CC1	ATXN viability inconclusive
Cc1nc2c(C(=O)N3CCN(c4ccccn4)CC3)cnn2c(C)c1Cc1cccc(Cl)c1	TDP1 cell CPT inconclusive, TDP1 cell noCPT 23µM
CN(C(=O)c1ccc2c(c1)N(Cc1cccc(Cl)c1)C(=O)c1ccccc1S2(=O)=O)C1CCCCC1	TDP1 cell CPT 21µM, TDP1 cell noCPT inconclusive, TGFb inhibitor inconclusive (no result: ATXN viability, ATXN2 expr inh)
O=C(c1ccc(Cn2cc([N+](=O)[O-])cn2)o1)N1CCCCCC1	none
CCC(CO)Oc1cc(NCc2ccc(C)cc2)c2ncn(C(C)C)c2c1 (centres undefined)	TDP1 cell CPT inconclusive, TDP1 cell noCPT inconclusive, ATXN viability inconclusive
Cc1ccc(CSCCC(=O)N2CCN(c3cc(C)ccc3C)CC2)cc1	TDP1 cell CPT 23.1µM, TDP1 cell noCPT 13µM, TGFb inhibitor inconclusive (no result: ATXN viability, ATXN2 expr inh)
COc1ccc(OC)c(C2CC(=O)c3c([nH]c(C(=O)OCC4CCCO4)c3C)C2)c1 (centres undefined)	TDP1 cell CPT 5.8µM, TDP1 cell noCPT 5.2µM, ATXN viability inconclusive
Cc1cc(C)c(NC(=O)CSc2nncn3c2cc2oc(C)cc23)c(C)c1	none (no result: ATXN viability, ATXN2 expr inh)
CCC(CC)C(=O)N(C)c1c(C)nc2c(OCC(=O)C(C)(C)C)cccn12	TDP1 cell noCPT inconclusive
CCCCn1nc(C(=O)NCC(c2cccs2)N2CCOCC2)c2ccccc2c1=O (centres undefined)	TDP1 cell CPT inconclusive, TDP1 cell noCPT 21µM, ATXN viability inconclusive, ATXN2 expr inh inconclusive
O=C(O)COc1ccccc1C(Nc1ccccn1)c1cc(Cl)c2cccnc2c1O (centres undefined)	TDP1 cell noCPT inconclusive
CCN1C(=O)c2ccccc2S(=O)c2ccc(C(=O)NCCN(CC(C)C)CC(C)C)cc21 (centres undefined)	TDP1 cell CPT inconclusive, TDP1 cell noCPT 23.1µM
CCCn1cnc2scc(-c3ccc(C)c(C)c3)c2c1=O	TDP1 cell CPT inconclusive, TDP1 cell noCPT 21µM
CCc1noc(C)c1C(=O)Nc1nc(-c2cccs2)cs1	TDP1 cell noCPT inconclusive
CCn1cc(/C=C(\NC(=O)c2ccccc2F)C(=O)N2CCN(C)CC2)c2ccccc21	TDP1 cell CPT inconclusive, ATXN viability inconclusive (no result: ATXN2 expr inh)
CCC(C)(C)C1CCc2nc3ccccc3c(C(=O)OC(C)C(=O)Nc3c(C)n(C)n(-c4ccccc4)c3=O)c2C1 (centres undefined)	TDP1 cell CPT 23.1µM, TDP1 cell noCPT inconclusive
CCn1c(=O)cc(OCC(=O)N(C)C2CCCCC2)c2ccccc21	TDP1 cell CPT inconclusive (no result: ATXN viability, ATXN2 expr inh)
OC(CN1CCCCC1)Cn1c2ccccc2c2ccccc21 (centres undefined)	none (no result: ATXN2 expr inh)
CC(C)(C)C(=O)C(CO)(Oc1ccc(Cl)cc1)n1cncn1 (centres undefined)	TDP1 cell CPT inconclusive
CC1(C(=O)NCc2ccc(C(F)(F)F)cc2)CCN1Cc1ccccc1OC(F)F (centres undefined)	TDP1 cell CPT inconclusive, TDP1 cell noCPT 23µM, ATXN viability inconclusive, TGFb inhibitor inconclusive
CCCS(=O)(=O)c1ccc(COC(=O)c2cccc(NC(=O)C(C)C)c2)cc1	TDP1 cell CPT inconclusive, TDP1 cell noCPT inconclusive (no result: ATXN viability)
CCCC1OC2C[C@@H]3[C@H]4CCC5=CC(=O)C=C[C@]5(C)[C@H]4C(O)C[C@]3(C)[C@]2(C(=O)CO)O1 (some centres undefined)	TDP1 cell CPT 11µM, TDP1 cell noCPT inconclusive (no result: ATXN viability)
COc1ccc(NC(=O)C2CCCN2C(=O)OCc2ccccc2)cc1 (centres undefined)	ATXN viability inconclusive
CCCCN(C=O)c1c(CC)nc2c(OCc3ccccc3C)cccn12	TDP1 cell CPT 14.6µM, TDP1 cell noCPT inconclusive
COc1ccc(S(=O)(=O)N2CCCC2C(=O)NCc2ccccc2Cl)cc1 (centres undefined)	TDP1 cell noCPT inconclusive, TGFb inhibitor inconclusive
CCc1nc2c(OCc3ccc(C(=O)N(C)C)cc3)cccn2c1N(C)C(=O)c1ccc(C)cc1	none
CCOC(=O)C1=C(CN2CCN(c3ccccc3F)CC2)NC(=O)NC1c1ccc(Cl)cc1 (centres undefined)	TDP1 cell CPT 26µM, TDP1 cell noCPT 16µM
Cc1ccc(C(=O)c2sc(Nc3ccccc3)c(C#N)c2N)cc1	TDP1 cell CPT inconclusive, TDP1 cell noCPT inconclusive, ATXN viability inconclusive (no result: ATXN2 expr inh)
CCOC(=O)C(=CNNc1cccc(Cl)c1)C(=O)OCC	TDP1 cell CPT 12µM, TDP1 cell noCPT 21µM, TGFb inhibitor inconclusive
O=C(NC(=S)Nc1cc(Cl)ccc1N1CCOCC1)c1ccc(-c2cccc(Cl)c2)o1	none
O=C(CCCn1c(=O)c2cccn2c2cccnc21)NCc1cccc(Br)c1	TDP1 cell CPT inconclusive, TDP1 cell noCPT inconclusive (no result: ATXN2 expr inh)
CCn1nc(C(=O)NCC(c2cccs2)N2CCOCC2)c2ccccc2c1=O (centres undefined)	TDP1 cell CPT 15µM, TDP1 cell noCPT 21µM
Cc1ccc2nc(-c3ccc(NC(=O)CCN4C(=O)c5ccccc5C4=O)cc3)sc2c1	none
Cc1ccc(Nc2nc3ccccc3[nH]2)nc1	TDP1 cell CPT inconclusive, TDP1 cell noCPT 16.4µM, ATXN viability inconclusive
CN(C)c1nc(NC(C)(C)C)nc(NC(C)(C)C)n1	TDP1 cell CPT inconclusive, TDP1 cell noCPT 20.6µM, ATXN2 expr inh inconclusive
Cc1ccc(N(Cc2ccccc2)C(=O)c2cc(S(=O)(=O)N3CCOCC3)ccc2Cl)cc1	TDP1 cell CPT 12µM, TDP1 cell noCPT 7.3µM, ATXN viability inconclusive, TGFb inhibitor inconclusive, ATXN2 expr inh inconclusive
Cc1cc(C(=O)Nc2ccc(F)c(Cl)c2)on1	ATXN viability inconclusive
Cn1c2ccccc2c(=O)c2c(=O)n(Cc3ccco3)c(-c3ccc(F)cc3)nc21	HepG2 tox 20µM, TDP1 cell noCPT inconclusive
COC(=O)c1ccccc1NC(=O)c1c(NC(=O)c2ccco2)sc2c1CCC(C(C)(C)C)C2 (centres undefined)	none
